# Assay outcomes from PubChem.
# This is a sample that favours compounds with a hit; in the whole collection about 1.1% have one here.
# VDR inh: vitamin D3 receptor (human) inhibition; Potency, µM, hits mostly inhibitors; hit rate 0.93% among 400,000; P11473; AID 504847; VDR-SRC2-3 peptide fluorescence polarization, 2 h
# Target sequence (P11473 whole entry, looked up): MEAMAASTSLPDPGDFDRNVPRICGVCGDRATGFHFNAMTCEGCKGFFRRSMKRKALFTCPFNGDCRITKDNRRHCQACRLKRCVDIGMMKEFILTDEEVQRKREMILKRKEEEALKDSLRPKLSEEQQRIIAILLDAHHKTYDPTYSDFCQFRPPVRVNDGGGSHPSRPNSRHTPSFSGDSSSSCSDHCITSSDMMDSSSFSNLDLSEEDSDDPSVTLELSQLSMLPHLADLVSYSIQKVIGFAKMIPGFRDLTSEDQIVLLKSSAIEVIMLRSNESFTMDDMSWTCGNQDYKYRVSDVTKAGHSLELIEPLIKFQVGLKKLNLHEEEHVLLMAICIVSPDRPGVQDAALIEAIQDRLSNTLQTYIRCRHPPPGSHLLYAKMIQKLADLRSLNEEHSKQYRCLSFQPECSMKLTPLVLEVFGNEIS
#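 After 23 nl compound addition and a short centrifugation, plates sat for 2 hours at ambient temperature; polarization of fluorescence then indicated loss of VDR binding to peptide SRC2-3.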
# Pin1 inh: human Pin1 inhibition; Pin1 FP peptide displacement, HiFluor488, 10 min; Potency, µM (highest dose often 115 µM), actives largely listed as inhibitors; hit rate 0.009% among 390,000; AID 504891; active means well fitted inhibition curve with a large enough effect in the polarisation, with a control signal flat, not every such curve was filed as active; inconclusive means small, poorly fitted or top-dose-only effect, or effect the other way, or a change in a side signal; inactive means no such curve, though single readings can be large or run the other way; the % refers to the polarisation
# Tb PFK inh: blocks T. brucei phosphofructokinase. T. brucei PFK, ADP-Glo luminescence. Potency, µM (series often up to 57.5 µM), actives largely listed as inhibitors. hit rate 0.17% among 330,000; further: nearly all actives have a fitted effect of over 60% in size
#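 1.25 nM PFK with 0.5 mM F6P and 0.1 mM ATP in 0.1 M TEA pH 8.0, 5 mM MgCl2, incubated 45 min at room temperature; ADP measured by ADP-Glo luminescence; compounds titrated up to 57 uM.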
# GLS inhibitor: blocks human kidney-isoform glutaminase activity. GLS enzymatic activity, qHTS titration. hit rate 0.21% among 410,000. O94925. Potency, µM (doses to about 45.5 µM), most hits filed as inhibitors
#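 Assay buffer: 45 mM KH2PO4 pH 8.2, 0.02% Tween-20. hKGA acts on L-glutamine (1 mM solution added); product glutamate is reported by an oxidase/peroxidase Amplex Red coupling, with fluorescence taken at baseline and 30 min.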
# Tb PGK inh: inhibitors of T. brucei phosphoglycerate kinase | PGK/GAPDH coupled, Kinase-Glo luminescence, 60 min | Potency, µM (series often up to 57.5 µM), actives largely listed as inhibitors | hit rate 0.043% among 380,000 | AID 602233; further: nearly all actives have a fitted effect of over 60% in size
#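 Luminescent ATP detection (Kinase-Glo Plus) follows a 60-minute room-temperature incubation, with wells lacking PGK as controls. Buffer: 100 mM TEA (pH 7.6), 5 mM MgCl2, 0.01% Tween-20. Coupling enzyme GAPDH (100 nM final) supplies unstable 1,3-BPG in-well.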
# Hits are given with their value; - = inactive; ? = inconclusive; . = not tested or not shown; ! = not active in a repeat. Unless noted, the call rests on the fitted dose curve; in most records, active means well fitted curve in the direction sought with a large enough effect; inconclusive means small, poorly fitted or top-dose-only effect, or another doubt; inactive means no such curve, though single readings can be large; an effect the other way counts as inactive or inconclusive.
SMILES,VDR inh,Pin1 inh,Tb PFK inh,GLS inhibitor,Tb PGK inh
O=C(CNC1C(=O)Nc2ccccc21)Sc1ccccc1 (stereo unspecified),-,-,-,-,-
O=C(CSc1nc(-c2ccc(F)cc2)nc2c1Cc1ccccc1O2)Nc1ccc(C(=O)O)cc1,-,?,?,-,15.8µM
Cc1cc(C)c2sc(NC(=O)c3ccc([N+](=O)[O-])o3)nc2c1,-,-,-,-,-
CC(=O)N1CCC[C@@]2(CCN(c3ccncc3)C2)C1,-,.,.,.,.
Cc1ccc(NC2=C(Cl)C(=O)c3ccccc3C2=O)cc1,-,-,-,-,-
COc1ccc(-c2cc(=S)ss2)cc1,40µM,.,.,-,.
CCN(CC)CC(=O)c1ccc(-c2ccccc2)cc1,40µM,-,?,-,-
CCCOc1ccc(C2c3c(-c4ccccc4O)n[nH]c3C(=O)N2CCCOCC)cc1OCC (stereo unspecified),-,?,.,-,-
Cc1cc2c(s1)c1cnn(Cc3cc(F)c(F)cc3F)c(=O)c1n2C,.,-,.,.,.
[O]=[Bi][O]C(=O)[O][Bi]=[O],-,.,.,-,.
CN(Cc1ccco1)c1ncnc2ccc(-c3ccccc3Cl)cc12,50.1µM!,-,-,-,-
Cc1ccc(C)c(N2CCN(C(=O)c3cnc4c(-c5ccccc5)c(C)nn4c3C)CC2)c1,-,-,.,-,-
COc1ccccc1OCCOc1ccc(/C=C2\C(=N)N3N=C(S(C)(=O)=O)SC3=NC2=O)cc1,79µM,-,-,-,.
CC1C=C[C@@H]2[C@H](C1)C(=O)N(Cc1ccccc1)[C@H]2c1ccccc1Br (stereo partly specified),45µM,.,.,.,.
O=C(Nc1cccc(C(F)(F)F)c1)Oc1ccccc1N1CCOCC1,-,-,-,-,-
COc1ccc(OC)c(/C=C2\SC(=S)N(C(C(=O)O)c3ccccc3)C2=O)c1 (stereo unspecified),?,?,-,-,-
CCCc1cc(C(=O)Nc2sc3c(c2C#N)CCC3)no1,71µM,-,-,-,-
CCCC1(C)C(C#N)(C#N)C1(C#N)C#N,10µM,.,.,.,.
COc1cccc(C(Nc2ccccn2)c2oc(CO)cc(=O)c2O)c1 (stereo unspecified),?,-,-,-,-
CCCSc1ncc(Cl)c(C(=O)NCc2ccc(OC)cc2)n1,-,-,.,-,.
Cc1cc(O)c(C(C)C)cc1N=Cc1ccccc1O,40µM,-,-,-,-
Cc1ccc(S(=O)(=O)CCSc2cccc(C(=O)Nc3ccccc3C(=O)O)c2)cc1,79µM,-,-,-,-
CCOc1ccc(OCCN2CCCCC2)cc1,-,-,-,-,-
CC(=O)C1=C(C)OC2(O)c3ccccc3C(=O)C12O (stereo unspecified),1.58µM,?,-,-,-
Cc1cccc(NC(=O)CSc2ncc(-c3ccc(Br)cc3)[nH]2)c1,-,-,.,-,-
SMILES,VDR inh,Pin1 inh,Tb PFK inh,GLS inhibitor,Tb PGK inh
Cc1cc(C)cc(NC2=C(N)C(=O)c3ccccc3C2=O)c1,89.1µM,-,-,-,-
Cc1cccc(NC(=O)C2CCCN(S(=O)(=O)c3c(C)noc3/C=C/N(C)C)C2)c1C (stereo unspecified),-,?,.,-,-
C=CCOc1ccc(/C=C2\SC(=S)N(C(C(=O)O)c3ccccc3)C2=O)cc1 (stereo unspecified),79.4µM,.,-,-,-
COc1cc(C(C)=O)ccc1OCc1cn(CC(=O)c2ccc(O)cc2)nn1,89.1µM,-,.,-,-
O=C(CSc1nc(-c2ccc(Cl)cc2)nc2c1Cc1ccccc1O2)N1CCCCC1,-,-,.,-,-
N#CC1=C(N)NC(=S)C(C(N)=O)C1c1ccccc1F (stereo unspecified),4.47µM,-,-,-,-
CC(C)CN1CCCC2(CCN(C(=O)c3cc(C(F)(F)F)cc(C(F)(F)F)c3)CC2)C1,-,.,.,.,.
CC(=O)Oc1cc(-c2coc3cc(OC(C)=O)c(OC(C)=O)c(OC(C)=O)c3c2=O)cc(OC(C)=O)c1OC(C)=O,18µM,.,.,.,.
COc1cc(/C=C2\CCC/C(=C\c3ccc(O)c(OC)c3)C2=O)ccc1O,25.1µM!,-,-,-,-
COc1ccc2[nH]c(-c3ccc(F)cc3F)cc(=O)c2c1,-,.,.,.,.
CCCc1[nH][nH]c(=O)c1C(c1ccc(Cl)cc1)C(C#N)C#N (stereo unspecified),-,-,-,-,-
CCc1ccc(CNc2ccc(O)cc2)cc1,22µM,-,-,-,?
Cc1sc(NC(=O)Nc2ccccc2)c(C(N)=O)c1C,89.1µM,-,-,-,-
